Compound activity: PubChem BioAssay, several laboratories
Shown are actives, neighbours in structure and some others; about 4.8% of the full set was active somewhere.
NF-kB neuron act = raises NF-kB expression in human neuronal cells. NF-kB reporter expression; active compounds read high. 1.6% of 190,000 active. fold change at 12.5 µM; in the data active means fold change above about 3.3
Hsp70 act = transcriptional activators of Hsp70 | HeLa Hsp70 promoter luciferase reporter, luminescence; scaled: vehicle 0, proteasome-inhibitor control 100% | activation, % at 10 µM | 0.04% of 200,000 active | AID 1203;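 active means activation above the mean across all tested compounds plus 3 SD, cutoff set per campaign, cut at about 5.5% in these data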;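 further: 100% = MG132 at 30 µM as the positive control and 0% = DMSO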
APP transl inh = APP translation inhibition | SH-SY5Y APP 5'UTR-luciferase reporter, luminescence | inhibition, % at 2 µM | 0.82% of 190,000 active;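 active means inhibition above a set limit, derived from the sample mean plus 3 SD, cut at about 45% in these data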
Wee1 stabilizer = inhibitors of human Wee1 degradation. P30291. HeLa Luc-Wee1K328M stability, luciferase luminescence; 100% = proteasome inhibitor MG132 effect. reporter increase, % at 5 µM. 1.2% of 220,000 active. AID 1321;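 active means activation above the mean of all tested compounds plus 3 SD, set per screening run, cut at about 8.8% in these data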;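 further: cells exposed to compound for 20 h before luminescence read; 0% = DMSO alone and 100% = MG132 at 30 µM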
Target sequence (P30291 whole entry K328M): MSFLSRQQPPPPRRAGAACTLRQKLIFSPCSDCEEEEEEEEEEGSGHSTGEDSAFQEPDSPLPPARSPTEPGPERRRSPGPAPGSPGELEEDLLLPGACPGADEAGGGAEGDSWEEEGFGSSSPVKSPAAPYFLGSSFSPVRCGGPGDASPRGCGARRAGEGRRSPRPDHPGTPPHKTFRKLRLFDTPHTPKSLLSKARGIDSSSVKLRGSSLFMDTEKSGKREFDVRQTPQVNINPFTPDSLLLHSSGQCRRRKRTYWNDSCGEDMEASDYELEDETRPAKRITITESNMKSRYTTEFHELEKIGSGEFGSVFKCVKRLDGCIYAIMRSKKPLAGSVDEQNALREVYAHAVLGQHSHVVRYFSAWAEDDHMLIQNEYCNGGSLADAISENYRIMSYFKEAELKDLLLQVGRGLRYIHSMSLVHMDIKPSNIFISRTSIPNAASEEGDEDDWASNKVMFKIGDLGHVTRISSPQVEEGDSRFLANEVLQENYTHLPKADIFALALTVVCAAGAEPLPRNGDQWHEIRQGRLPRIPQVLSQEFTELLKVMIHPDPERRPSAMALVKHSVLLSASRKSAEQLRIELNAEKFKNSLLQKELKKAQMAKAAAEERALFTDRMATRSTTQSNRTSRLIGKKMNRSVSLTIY
APP 5'UTR act = activates APP 5'UTR luciferase reporter; 1% of 190,000 active; activation, % at 2 µM; SH-SY5Y APP 5'UTR luciferase reporter, luminescence; zero percent = DMSO vehicle wells;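 active means activation above a set limit, based on mean plus 3 SD of controls, cut at about 140% in these data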
STAT1 act = activators of IFN-gamma induced STAT1 signaling; NIH 3T3 STAT1-luciferase reporter, luminescence; 100% = IFN-gamma alone, no compound; activation (% of control), % at 5.5 µM; 2.6% of 200,000 active;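 active means activation above the screen-wide mean activation plus 3 SD, cut at about 130% in these data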;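 further: raw ratio to IFN-gamma control signal so 100% means no change and 0% no light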
STAT1 activ conf = STAT1 activation, confirmation assay | shares compounds with STAT1 act | NIH 3T3 STAT1-luciferase reporter, IFN-gamma potentiation, luminescence; 100% = IFN-gamma EC80 alone, no compound | activation (% of control), % at 5.7 µM | 97% of 1,200 active | AID 1262;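 active means activation above a set limit carried over from the earlier primary STAT1 screen, cut at about 140% in these data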;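 further: simple ratio to median IFN-gamma plus DMSO wells so 0% means no light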
NFkB act = counter-screen for STAT1 activators: NF-kappaB activation | HEK293T NF-kB luciferase reporter, TNF-alpha stimulated, luminescence; 100% = TNF-alpha with vehicle only | activation (% of control), % at 5.7 µM | 43% of 1,200 active | shares compounds with STAT1 act;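 active means activation above the mean of solvent-only control wells plus 3 SD, set per campaign, cut at about 130% in these data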;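 further: TNF-alpha given at a submaximal dose yielding about 80% of full reporter signal; values are well signal over median control so 100% means no change and 0% no light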
STAT3 act STAT1c = counter-screen for STAT1 activators: human STAT3 activation. shares compounds with STAT1 act. U3A cells STAT3-luciferase reporter, IL-6, luminescence; cells lack STAT1; 100 = IL-6 alone, no compound effect. activation (% of control), % at 5.7 µM. 46% of 1,200 active;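 active means activation above the solvent-only control well mean plus 3 SD, set per plate batch, cut at about 110% in these data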;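 further: 0% = no luminescence and 100% = median IL-6 plus DMSO wells; higher means more STAT3 reporter activation so hits are non-selective activators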
An asterisk follows results filed as active; · = no result given.

SMILES | NF-kB neuron act | Hsp70 act | APP transl inh | Wee1 stabilizer | APP 5'UTR act | STAT1 act | STAT1 activ conf | NFkB act | STAT3 act STAT1c
Cc1cccn2cc(-c3ccc(S(=O)(=O)N4CCCCC4)cc3)nc12 | 0.82 | -0.2 | -1.3 | -1.6 | 1.3 | 99.2 | · | · | ·
COc1ccccc1-c1nnc(NC(C)=O)s1 | 2.48 | 0.2 | -3.7 | 4.8 | 3.7 | 127.0 | · | · | ·
CC(=Nc1ccccc1)c1sc2ccccc2c1O | 6.31* | 0.2 | -132.4 | 7.4 | 132.5 | 190.5* | 228.0* | 133.3* | 150.5*
Cc1onc(-c2c(Cl)cccc2Cl)c1NC(=O)NNc1c(Cl)cncc1Cl | · | · | · | -0.6 | · | · | · | · | ·
O=C(NC1CCCCC1)Nn1c(-c2ccccc2)nc2ccccc2c1=O | 1.04 | -0.3 | 5.0 | -1.6 | -5.0 | 94.8 | · | · | ·
CC(=O)c1cc2c(cc1NC(=O)c1cccc(S(=O)(=O)N3CCN(C)CC3)c1)OCO2 | 1.04 | 0.1 | -9.4 | -2.9 | 9.4 | 102.3 | · | · | ·
CCOc1cc(/C=N/O)ccc1OS(=O)(=O)c1ccc(C)cc1 | 0.96 | -0.5 | 7.0 | -3.4 | -7.0 | 95.1 | · | · | ·
CCn1ncc(C2=NOC(C(=O)Nc3ccc(C)cc3)C2)c1C (centres undefined) | 0.86 | -0.2 | 7.7 | 0.7 | -7.7 | 93.2 | · | · | ·
CCN1C(=S)SC(=O)C1=C1C=C(C)N(CCO)C(C)=C1 | 2.79 | 1.1 | -120.9 | 7.8 | 120.9 | 158.0* | 190.2* | 128.1 | 123.6*
Nc1nc(SCC(=O)N2CCc3ccccc32)[nH]c(=O)c1-c1ccccc1 | 1.2 | -0.3 | 14.7 | 0.0 | -14.7 | 92.8 | · | · | ·
COc1ccc(CCN(C)C(=O)CCc2nnc(-c3ccccc3)o2)cc1OC | 4.1* | 0.1 | -81.0 | 1.9 | 81.0 | 159.4* | 165.9* | 121.8 | 116.0*
CCOC(=O)/C(C#N)=C\c1cc(C)n(-c2ccccc2)c1C | 0.62 | 0.1 | -135.5 | 2.1 | 135.5* | 164.8* | 237.9* | 113.3 | 115.4*
CC1(C)Cc2nc3sc(C(=O)NCCCO)c(N)c3cc2CO1 | · | · | · | 0.8 | · | · | · | · | ·
O=C(Nc1ccc2c(c1)CCC2)c1ccccc1 | 7.98* | -0.5 | -171.7 | -1.8 | 171.7* | 181.2* | 237.2* | 131.7 | 101.7
Clc1ccc(-c2cnc(Oc3ccccc3)nc2)cc1 | 2.35 | 0.1 | -137.9 | 1.5 | 137.9* | 152.8* | 189.7* | 141.6* | 108.7
COc1ccc(CCNC(=O)c2sc3cc(C)ccc3c2Cl)cc1 | 1.08 | -0.1 | -8.4 | 2.3 | 8.4 | 96.0 | · | · | ·
O=C(CCc1nnc(CCCc2ccccc2)o1)N1CCCCCC1 | 2.32 | -0.1 | -75.5 | 0.3 | 75.5 | 153.4* | 142.4* | 121.8 | 107.5
Cc1cccnc1NC(=S)Nc1ccc(Br)cc1Cl | 1.07 | 0.6 | -104.6 | 3.5 | 104.6 | 154.3* | 197.8* | 142.9* | 104.6
Cc1cc(C(=O)Nc2ccc3c(c2)OCCO3)c2ccccc2n1 | 0.75 | -0.1 | -2.6 | -0.5 | 2.6 | 93.1 | · | · | ·
C=CCNc1oc(/C=C/c2ccccc2)nc1C#N | 7.24* | 0.4 | -173.9 | 1.9 | 173.9* | 155.2* | 196.9* | 143.7* | 113.7*
O=C(Cn1cnc2ccccc2c1=O)c1ccccc1 | 1.35 | -0.6 | 14.3 | 1.9 | -14.3 | 115.0 | · | · | ·
O=C(CCc1nnc(C2CCCCC2)o1)N1CCN(c2ccccc2F)CC1 | 2.63 | 0.1 | -84.5 | 1.7 | 84.5 | 163.4* | 172.1* | 136.6* | 117.0*
Nc1nn(-c2ccccc2)c(N)c1N=Nc1ccc2c(c1)OCO2 | 7.51* | -0.2 | -91.8 | 9.8* | 91.8 | 178.4* | 253.3* | 135.2* | 111.9*
Clc1cnc(N/N=C/c2ccco2)c(Cl)c1 | 4.2* | -0.2 | -154.9 | 3.1 | 154.9* | 158.6* | 150.7* | 111.0 | 92.1
CN(C)S(=O)(=O)c1ccc2nc(NC(=O)c3cccs3)sc2c1 | 3.51* | 0.1 | -128.7 | 2.8 | 128.7 | 153.1* | 178.7* | 115.2 | 116.9*
SMILES | NF-kB neuron act | Hsp70 act | APP transl inh | Wee1 stabilizer | APP 5'UTR act | STAT1 act | STAT1 activ conf | NFkB act | STAT3 act STAT1c
Cc1cc(C)nc(NC(=O)c2ccc3c(c2)OCO3)c1 | 1.56 | -0.3 | -17.8 | -0.6 | 17.8 | 107.2 | · | · | ·
O=C(NCc1cccs1)C(Cc1ccccc1)NS(=O)(=O)c1cccs1 (centres undefined) | 1.34 | -0.2 | -8.5 | -2.5 | 8.5 | 104.3 | · | · | ·
CC(=O)Nc1ccc2nc(-c3ccccc3)cn2c1 | 7.61* | 0.1 | -169.8 | -1.5 | 169.7* | 154.7* | 198.5* | 114.8 | 99.8
O=C(OCc1ccccc1)N1CCOCCOCCN(C(=O)OCc2ccccc2)CCOCCOCC1 | 0.85 | -0.3 | -4.1 | 3.4 | 4.1 | 100.5 | · | · | ·
COc1ccc(CC(=O)N2CCc3ccccc32)cc1 | 1.85 | 0.5 | -44.7 | 1.2 | 44.7 | 119.8 | · | · | ·
Oc1c(C=Nc2ccccc2)sc(=S)n1Cc1ccccc1 | 1.28 | 0.3 | -4.1 | 1.6 | 4.1 | 103.7 | · | · | ·
N#Cc1cnn2cc(-c3ncc(C(F)(F)F)cc3Cl)cnc12 | 0.36 | -0.2 | -1.3 | 2.2 | 1.3 | 105.7 | · | · | ·
O=C(Nc1cccc(Cl)c1)c1cnn2cccnc12 | 3.69* | 0.0 | -87.1 | -2.9 | 87.1 | 157.1* | 177.9* | 130.3 | 122.8*
COc1ccc(OCCSc2ncccn2)cc1 | 4.12* | 0.0 | -160.4 | 2.1 | 160.4* | 153.6* | 181.0* | 126.6 | 120.0*
O=C(Nn1cnnc1)c1cc2c(s1)CCCC2 | 0.79 | -0.1 | 6.5 | -0.5 | -6.5 | 98.9 | · | · | ·
CNC(=S)NNC(=O)Cc1ccccc1 | 0.89 | -0.1 | -10.2 | -1.3 | 10.2 | 101.9 | · | · | ·
COc1cccc(C(=O)OCCN2CCOCC2)c1 | 1.73 | -0.3 | 9.3 | 5.3 | -9.3 | 110.5 | · | · | ·
C=CCn1c(C)cc(-c2csc(NCC)n2)c1C | 1.17 | -0.3 | -9.6 | -1.3 | 9.6 | 107.9 | · | · | ·
Cc1ccc(C(=O)COC(=O)c2cc(=O)[nH]c3ccccc23)cc1C | 2.64 | -0.2 | 20.6 | 3.4 | -20.6 | 163.1* | 203.2* | 135.5* | 121.0*
Nc1nc2ccccc2n1CCOc1ccccc1Cl | 1.16 | -0.3 | -2.1 | -2.2 | 2.1 | 93.8 | · | · | ·
COc1cc(OC)c2c(c1)C(=O)OC2OC (centres undefined) | · | · | · | -2.0 | · | · | · | · | ·
O=C(Nc1nc(-c2nc3ccccc3s2)cs1)C1CC1 | 5.7* | 0.4 | -238.1 | -0.3 | 238.0* | 162.0* | 226.5* | 128.2 | 116.6*
OC1CCCN(c2c3c(nc4cc(-c5cccc(F)c5)nn24)CCCC3)C1 (centres undefined) | 1.26 | -0.2 | -59.8 | 0.7 | 59.8 | 157.8* | 165.9* | 129.9 | 115.9*
COc1ccc2nc(NC(=O)Nc3ccccc3)sc2c1 | 9.05* | -0.4 | -189.2 | -0.7 | 189.2* | 205.2* | 280.5* | 116.7 | 98.4
